According to PubChem BioAssay:
Calls of active or inactive are those of the source.

Experiments:
[1] = binders of probe aFSTL3 on microarray, primary screen, stem cell growth factor project, biochemical, small-molecule microarray, fluorescence 635/667 (AID 1064); conditions: higher = more signal;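 also: measures binding of the biotinylated anti-FSTL3 antibody to printed compounds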
[2] = binders from COS7 lysate, DM2A8 probe, primary screen, torsin A project, cell lysate, small-molecule microarray, fluorescence 635/667 (AID 1065); conditions: higher = more signal, COS7 lysate expressing mutant human TOR1A
[3] = binders of probe aFGF2 on microarray, primary screen, stem cell growth factor project, biochemical, small-molecule microarray, fluorescence 635/667 (AID 1067); conditions: higher = more signal;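 also: measures binding of biotinylated aFGF2 protein to printed compounds on slides; z-score merges feature fluorescence and signal-to-noise across triplicate slides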
[4] = binders of probe aFGF10 on microarray, primary screen, stem cell growth factor project, biochemical, small-molecule microarray, fluorescence 635/667 (AID 1071); conditions: higher = more signal;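 also: score merges 667 nm spot intensity and signal to noise from triplicate slides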
[5] = molecular target: Neurogenic locus notch homolog protein 2 (Homo sapiens) (UniProt Q04721); test: Notch2 binders on small-molecule microarrays, primary screen, biochemical, small-molecule microarray, 635 nm fluorescence, stem cell growth factors (AID 1073); conditions: Notch2 binding, higher = more signal
[6] = molecular target: Pro-neuregulin-1, membrane-bound isoform (Homo sapiens) (UniProt Q02297); test: NRG1 binders on small-molecule microarrays, primary screen, psychiatric disease protein project, biochemical, small-molecule microarray, fluorescence 635/667 (AID 1075); conditions: NRG1 binding, 635 nm fluorescence, higher = more signal;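 also: score combines 667 nm spot fluorescence with signal to noise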
[7] = test system: Neuregulin-1 EGF-like domain; test: binders of neuregulin-1 EGF-like domain, primary screen, biochemical, small-molecule microarray, 635 nm fluorescence (AID 1081); conditions: small-molecule microarray binding, higher = more signal;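 also: binding of the protein to compounds printed on small-molecule microarray slides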
[8] = FRG1 promoter luciferase signal modulators, primary screen, FRG1 inhibition for FSHD, cell-based, C2C12 myotubes, firefly/Renilla luciferase, luminescence (AID 1084); conditions: higher = more signal, called active from +8 up or from −8 down
[9] = binders of probe aFST on microarray, primary screen, stem cell growth factor project, biochemical, small-molecule microarray, fluorescence 635/667 (AID 1086); conditions: higher = more signal;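 also: score merges 667 nm fluorescence with signal-to-noise of each printed compound spot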
[10] = binders of probe aHhip on microarray, primary screen, stem cell growth factor project, biochemical, small-molecule microarray, fluorescence 635/667 (AID 1087); conditions: higher = more signal;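 also: score merges spot fluorescence at 667nm with spot signal to noise ratio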

Sequence of Neurogenic locus notch homolog protein 2 (Homo sapiens) (Q04721 whole entry, looked up, canonical isoform): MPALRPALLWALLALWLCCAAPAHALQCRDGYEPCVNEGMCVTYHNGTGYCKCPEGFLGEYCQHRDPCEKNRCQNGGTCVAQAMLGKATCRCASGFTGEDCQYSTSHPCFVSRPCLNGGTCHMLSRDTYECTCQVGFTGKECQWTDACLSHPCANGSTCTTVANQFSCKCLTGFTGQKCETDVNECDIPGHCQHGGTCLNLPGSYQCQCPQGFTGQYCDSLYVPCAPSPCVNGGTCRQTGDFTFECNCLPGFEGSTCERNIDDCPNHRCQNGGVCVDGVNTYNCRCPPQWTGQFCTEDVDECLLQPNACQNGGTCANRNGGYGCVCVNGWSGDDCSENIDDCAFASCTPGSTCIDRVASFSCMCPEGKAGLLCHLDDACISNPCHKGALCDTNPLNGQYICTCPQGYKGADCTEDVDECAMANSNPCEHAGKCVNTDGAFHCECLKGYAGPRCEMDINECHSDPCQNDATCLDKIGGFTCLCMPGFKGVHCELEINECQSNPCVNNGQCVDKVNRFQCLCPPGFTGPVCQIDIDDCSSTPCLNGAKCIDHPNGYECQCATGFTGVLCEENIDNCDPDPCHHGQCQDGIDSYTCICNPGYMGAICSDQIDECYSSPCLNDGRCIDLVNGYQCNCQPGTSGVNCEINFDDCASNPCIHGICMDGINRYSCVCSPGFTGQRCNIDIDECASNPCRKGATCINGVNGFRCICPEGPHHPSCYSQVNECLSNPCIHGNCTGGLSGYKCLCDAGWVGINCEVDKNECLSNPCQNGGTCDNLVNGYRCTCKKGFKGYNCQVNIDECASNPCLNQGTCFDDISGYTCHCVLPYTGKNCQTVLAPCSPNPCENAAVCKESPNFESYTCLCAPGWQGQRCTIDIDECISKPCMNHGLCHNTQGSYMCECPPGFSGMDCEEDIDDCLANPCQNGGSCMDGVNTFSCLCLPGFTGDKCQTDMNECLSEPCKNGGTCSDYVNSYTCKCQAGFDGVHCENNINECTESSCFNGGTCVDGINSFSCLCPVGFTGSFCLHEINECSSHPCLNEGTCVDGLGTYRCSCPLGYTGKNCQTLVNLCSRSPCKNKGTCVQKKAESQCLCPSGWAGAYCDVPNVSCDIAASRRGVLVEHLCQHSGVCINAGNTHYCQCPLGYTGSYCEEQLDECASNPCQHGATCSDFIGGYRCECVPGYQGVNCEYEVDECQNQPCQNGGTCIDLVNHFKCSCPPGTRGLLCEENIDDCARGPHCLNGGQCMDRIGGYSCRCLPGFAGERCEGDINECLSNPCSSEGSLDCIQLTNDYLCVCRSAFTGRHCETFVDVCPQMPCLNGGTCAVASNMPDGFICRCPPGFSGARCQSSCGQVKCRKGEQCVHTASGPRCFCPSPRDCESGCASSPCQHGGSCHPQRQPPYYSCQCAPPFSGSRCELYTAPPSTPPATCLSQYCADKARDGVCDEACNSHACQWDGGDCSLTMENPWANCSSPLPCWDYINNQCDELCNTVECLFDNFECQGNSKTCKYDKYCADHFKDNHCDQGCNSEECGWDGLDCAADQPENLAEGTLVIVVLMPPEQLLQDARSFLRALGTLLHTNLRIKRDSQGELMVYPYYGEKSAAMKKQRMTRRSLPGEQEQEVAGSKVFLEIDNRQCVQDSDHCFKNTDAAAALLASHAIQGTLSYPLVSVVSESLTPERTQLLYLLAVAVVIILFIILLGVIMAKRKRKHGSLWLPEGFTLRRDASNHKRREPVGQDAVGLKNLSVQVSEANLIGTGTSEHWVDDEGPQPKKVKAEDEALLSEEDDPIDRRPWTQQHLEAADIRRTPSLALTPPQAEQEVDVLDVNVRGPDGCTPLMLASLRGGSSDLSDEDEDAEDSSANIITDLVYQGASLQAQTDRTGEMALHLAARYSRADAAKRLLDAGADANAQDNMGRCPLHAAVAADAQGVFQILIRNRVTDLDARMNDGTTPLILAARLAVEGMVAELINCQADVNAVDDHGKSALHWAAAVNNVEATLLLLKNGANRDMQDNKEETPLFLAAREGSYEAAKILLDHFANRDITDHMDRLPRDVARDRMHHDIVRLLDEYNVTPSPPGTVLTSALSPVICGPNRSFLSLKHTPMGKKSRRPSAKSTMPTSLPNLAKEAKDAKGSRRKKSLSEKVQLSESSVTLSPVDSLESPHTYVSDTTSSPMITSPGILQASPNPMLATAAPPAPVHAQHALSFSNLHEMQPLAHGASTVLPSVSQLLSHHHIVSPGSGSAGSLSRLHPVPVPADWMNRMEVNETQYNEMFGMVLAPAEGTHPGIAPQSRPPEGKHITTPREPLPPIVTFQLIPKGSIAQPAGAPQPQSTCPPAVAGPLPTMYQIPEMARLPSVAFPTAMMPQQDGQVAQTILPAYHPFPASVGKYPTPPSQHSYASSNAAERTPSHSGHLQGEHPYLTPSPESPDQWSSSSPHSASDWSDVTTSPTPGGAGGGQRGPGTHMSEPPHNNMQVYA
Sequence of Pro-neuregulin-1, membrane-bound isoform (Homo sapiens) (Q02297 whole entry, looked up, the tested form may be a part, canonical isoform): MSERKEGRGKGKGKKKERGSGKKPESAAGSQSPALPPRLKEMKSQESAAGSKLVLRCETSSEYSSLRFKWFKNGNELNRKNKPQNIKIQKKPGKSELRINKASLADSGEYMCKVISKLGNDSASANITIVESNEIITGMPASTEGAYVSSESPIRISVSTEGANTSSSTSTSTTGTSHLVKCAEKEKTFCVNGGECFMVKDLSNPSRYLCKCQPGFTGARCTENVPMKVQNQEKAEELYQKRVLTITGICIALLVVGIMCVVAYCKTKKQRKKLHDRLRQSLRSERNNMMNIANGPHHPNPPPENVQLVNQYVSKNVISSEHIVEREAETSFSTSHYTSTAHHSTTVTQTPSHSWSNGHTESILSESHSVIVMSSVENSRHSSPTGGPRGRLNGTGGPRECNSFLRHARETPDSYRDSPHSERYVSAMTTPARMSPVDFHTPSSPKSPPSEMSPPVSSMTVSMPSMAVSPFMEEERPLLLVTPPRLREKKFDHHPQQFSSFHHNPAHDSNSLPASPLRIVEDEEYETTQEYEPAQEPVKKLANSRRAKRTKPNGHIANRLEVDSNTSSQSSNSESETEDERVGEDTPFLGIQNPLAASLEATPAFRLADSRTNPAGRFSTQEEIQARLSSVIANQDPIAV

Row | Structure (SMILES) | composite z-score [1] | composite z-score [2] | composite z-score [3] | composite z-score [4] | composite z-score [5] | composite z-score [6] | composite z-score [7] | z-score [8] | composite z-score [9] | composite z-score [10]
1 | CCOC(=O)C[C@H]1[C@H](OC(=O)c2cc3ccccc3oc2=O)[C@@H](NC(=O)CC(C)C)c2cc(OCCCO)ccc2N1C(=O)Cc1ccc(OC)cc1 | -0.699 | -0.115 | -0.114 | 0.499 | 0.508 | 0.324 | 0.49 | -0.509 (inactive) | 0.479 | -0.201
2 | O=C1C2C=CC(C(O)c3c(F)cccc3Cl)N(Nc3ccc([N+](=O)[O-])cc3)C2C(=O)N1c1ccccc1 (stereo not given) | 0.0505 | 0.572 | 0.147 | 0.89 | 1.61 | 1.12 | 1.01 | -1.18 (inactive) | 1.37 | -0.0618
3 | COCC(=C=CC[C@H](O)c1ccccc1OCCO)C[C@H](O)COCc1ccccc1 | -0.287 | 0.584 | -0.0004 | 1.3 | 0.41 | 1.22 | 0.571 | 0.291 (inactive) | 0.092 | 0.107
4 | CN(C)CCCC[C@@H]1NC(=O)[C@H]2C[C@@H](C(=O)O)[C@@H](c3ccc(O)cc3)N2C1=O | 3.22 | 2.34 | 0.653 | 1.04 | 1.64 | 2.84 | 1.38 | 2.42 (inactive) | 3.29 | 1.38
5 | C[C@@H]1ON(c2ccc(I)cc2)[C@H](c2cccc(NC(=O)OCC3c4ccccc4-c4ccccc43)c2)[C@H]1C(=O)N1C(=O)OC[C@H]1Cc1ccccc1 | -0.162 | 0.382 | -0.132 | 0.15 | 0.524 | 0.608 | 0.0222 | 0.108 (inactive) | 0.0393 | 0.132
6 | CCCN1C(=O)[C@]2(CCC(=O)OC(C)(C)C)N=C(c3ccc(OCCCO)cc3)O[C@@H]2c2ccccc21 | 0.678 | 1.24 | -0.0136 | 0.152 | 0.399 | 0.421 | 1.07 | 0.177 (inactive) | 0.0678 | -0.0645
7 | C=CCC(OC(C)=O)[C@@H]1[C@@H](N(Cc2cc3ccccc3o2)C(=O)c2cccc3ccccc23)c2cc(OCCCO)ccc2N1C(=O)c1ccc2ccccc2n1 (stereo not given in full) | 1.68 | 0.27 | -0.116 | 0.0823 | 0.16 | -0.0193 | -0.112 | -1.53 (inactive) | -0.061 | -0.125
8 | COC(=O)C[C@H]1O[C@@]2(C[C@@H]1[Si](C)(C)C)C(=O)N(C)c1ccccc12 | -0.469 | 0.105 | -0.129 | 0.487 | 0.833 | 0.22 | 0.672 | -0.933 (inactive) | 0.607 | -0.0645
9 | CC(=O)OCC1C2CC[C@H]3C(OCc4ccc(F)cc4C(F)(F)F)OC[C@]4(C)[C@H]3C2=C(CN4C(=O)OC(C)(C)C)[C@H](C)C1COC(C)=O (stereo not given in full) | 0.496 | 1.4 | -0.0336 | 0.363 | 0.101 | 0.823 | 0.783 | 1.06 (inactive) | 0.579 | 0.141
10 | COc1ccc(C(O)C2C=CC3C(=O)NC(=O)C3N2Nc2ccc(Cl)cc2Cl)c2ccccc12 (stereo not given) | 0.877 | 0.433 | -0.106 | 0.273 | 1.02 | 0.999 | 1.04 | -0.0308 (inactive) | 0.951 | -0.216
11 | COc1ccc(C(O)C2C=CC3C(=O)N(c4ccccc4)C(=O)C3N2Nc2ccc([N+](=O)[O-])cc2)c2ccccc12 (stereo not given) | 0.138 | 0.263 | 0.0688 | 0.852 | 1.6 | 1.75 | 1.27 | 0.337 (inactive) | 0.812 | 0.251
12 | O=C1O[C@H](Cc2ccccc2)[C@@H]2[C@H]3C=CCCC=C3CN2[C@H]1Cc1ccc(O)cc1 | -0.117 | -0.0933 | -0.0692 | -0.026 | -0.562 | -0.465 | 0.0706 | 0.0201 (inactive) | 0.142 | 0.0976
13 | CCOC(=O)C[C@H]1[C@H](OC(=O)c2ccccc2-c2ccccc2)[C@@H](NC(=O)c2ccc3ccccc3c2)c2cc(OCCCO)ccc2N1C(=O)Cc1ccc(OC)cc1 | 0.225 | 0.0793 | -0.118 | 0.162 | -0.105 | 0.0671 | -0.58 | 1.11 (inactive) | 0.206 | -0.0645
14 | COC(=O)[C@@]1(Cc2ccc(F)cc2)[C@H]2c3cc(C(=O)N4CCCC4)n(CCc4ccccn4)c3C[C@H]2CN1C(=O)c1ccccc1 | 0.319 | -0.439 | 0.165 | 0.124 | 1.43 | 1.8 | 1.4 | 1.23 (inactive) | 0.858 | -0.201
